The record followed here is PubChem BioAssay (EPA / NIEHS).

Molecules are shown by their SMILES. Some structures have more than one record in an assay (separate samples or runs), and their calls can disagree. Activity calls are given as the source filed them. Rule for the calls: active = hit-call score of the fitted dose curve at least 0.9, where 1 is the maximum; inactive = score below 0.9.

Paired box protein Pax-6 (Homo sapiens), sequence (P26367 whole entry, looked up): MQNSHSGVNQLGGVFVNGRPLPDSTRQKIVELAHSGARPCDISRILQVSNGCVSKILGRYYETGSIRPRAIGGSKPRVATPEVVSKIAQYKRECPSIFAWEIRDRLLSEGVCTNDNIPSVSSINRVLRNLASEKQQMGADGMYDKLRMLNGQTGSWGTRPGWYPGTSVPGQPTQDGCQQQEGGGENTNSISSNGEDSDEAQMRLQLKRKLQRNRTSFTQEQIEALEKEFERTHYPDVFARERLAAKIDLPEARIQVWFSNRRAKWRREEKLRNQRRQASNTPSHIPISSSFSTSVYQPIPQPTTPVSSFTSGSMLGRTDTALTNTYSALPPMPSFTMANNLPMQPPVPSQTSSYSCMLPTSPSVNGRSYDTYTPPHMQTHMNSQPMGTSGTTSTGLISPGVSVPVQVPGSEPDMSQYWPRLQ

This assay concerns the target Paired box protein Pax-6 (Homo sapiens) (UniProt P26367). Description: ATG_Pax6_CIS: Attagene CIS-FACTORIAL HepG2 Assay for human Paired Box 6 (PAX6) (AID 2282956). The note with it: HepG2 CIS-FACTORIAL PAX6 reporter transcription, RNA readout; actives raise or lower the signal. The protocol: ATG_CIS is a cell-based, multiplexed-readout assay that uses HepG2, a human liver cell line, with measurements taken at 24 hours after chemical dosing in a 24-well plate.ATG_Pax6_CIS is one of 52 assay component(s) measured or calculated from the ATG_CIS assay. It is designed to make measurements of mRNA induction, a form of inducible reporter, as detected with fluorescence intensity signals by Reverse transcription polymerase chain reaction (RT-PCR) and Capillary electrophoresis technology.Data from the assay component ATG_Pax6_CIS was analyzed into 1 assay endpoint. This assay endpoint, ATG_Pax6_CIS, was analyzed with bidirectional fitting relative to DMSO as the negative control and baseline of activity. Using a type of inducible reporter, measures of mRNA for gain or loss-of-signal activity can be used to understand the reporter gene at the transcription factor-level as they relate to the gene PAX6. Furthermore, this assay endpoint can be referred to as a primary readout, because this assay has produced multiple assay endpoints where this one serves a reporter gene function. To generalize the intended target to other relatable targets, this assay endpoint is annotated to the dna binding intended target family, where the subfamily is paired box protein.
Human liver HepG2 cells are transiently transfected with multiple reporter transcription units (MRTUs) in 6-well plates using FuGene 6 reagent (Roche; 3 ml FuGene/1 mg DNA). The MRTU constructs are regulated by a cis-regulating element (promoter). […] A major difference between the CIS and TRANS system is that in CIS activities of endogenous TFs are measured, whereas the TRANS assay evaluates changes in activities of exogenous, chimeric NR-Gal4 proteins. […] At the end of 24 hour incubation, total RNA was isolated using TriZol reagent (Invitrogen). The isolated RNA is then reverse-transcribed using oligo(dT) primer and Mo-MLV reverse transcriptase (Invitrogen) with DNAse I (Ambion) treatment for 30 min. The one-tenth of the produced cDNA was amplified by PCR using Taq DNA polymerase (Invitrogen) and two reporter sequence-specific primers. The PCR products were fluorescently labeled by primer extension with 6-arboxyfluorescein (6-FAM) 5'-labeled reporter sequence-specific primer (2 min at 95 C, 20 s at 68 C and 10 min at 72 C) and these products were digested with 5U of HpaI (New England Biolabs) for 2h at 37 C. The fragments were purified using Qiaquick PCR columns (Qiagen), analyzed on an ABI 3130xL genetic analyzer (Applied Biosystems) with peak positions identified by using a set of X-rhodamine (ROX)-labeled MapMarker1000 molecular weight standards (BioVentures). The raw capillary electrophoresis data was processed using Attagraph software (Attagene).
Turning to `COC(=O)c1ccccc1N`, the molecule was classed as inactive.

Consider `C[N+](C)(C)CC1CO1` (stereo not given), for which the result was inactive.

As for `CCC[CH2][Sn]([Cl])([CH2]CCC)[CH2]CCC`, the AC50 was 0.678 µM (active).

For the molecule `ClC1=C(Cl)C2(Cl)C3C(Cl)C=CC3C1(Cl)C2(Cl)Cl` (stereo not given), the AC50 is 139 µM (active).

With `CCOC(=O)[C@]1(c2ccccc2)Oc2ccccc2[C@@H]1N`, the AC50 was 37.6 µM (active).

Regarding `CCNS(=O)(=O)C(F)(F)C(F)(F)C(F)(F)C(F)(F)C(F)(F)C(F)(F)C(F)(F)C(F)(F)F`, the call was inactive and the AC50 was 96.5 µM (active).

Consider `Clc1ccccc1Cl`, for which the outcome was inactive.

With `CC(O)CCO` (stereo not given), the outcome was inactive.

On to `O=C(Nc1ccccc1)c1ccccc1I`, for which the molecule was classed as inactive.

Take `C=CCc1ccc2c(c1)OCO2`: the result was inactive.

For `Nc1ccc(Oc2ccc(N)cc2)cc1`, the outcome was inactive.

For `Clc1ccc(Cl)c(Cl)c1`, the molecule was called inactive.

As to `CCCCCCCCOC(=O)c1ccc(C(=O)OCCCCCCCC)c(C(=O)OCCCCCCCC)c1`, the molecule was called inactive.

As to `O=[N+]([O-])c1ccc(Oc2ccc(Cl)cc2Cl)cc1`, the AC50 is 31.9 µM (active).

Turning to `Cc1cccc(N)c1N`, the AC50 is 106 µM (active).

Take `O=[N+]([O-])C(Br)(CO)CO`: the AC50 is 100 µM (active).

On to `Cc1ccc([N+](=O)[O-])cc1`, for which the molecule was classed as inactive.

Turning to `CN(C)C(=O)Nc1ccc(Cl)cc1`, the outcome was inactive.

Regarding `CN(C)c1ccccc1`, the result was inactive.

Take `CCCCCCCCCCCCCN1CC(C)OC(C)C1` (stereo not given): the result was inactive.

On to `OCCCBr`, for which the outcome was inactive.

`Cc1cc(N=Nc2ccccc2C)ccc1N`: the AC50 was 22.4 µM (active).

`Clc1ccc(C(c2ccc(Cl)cc2)C(Cl)(Cl)Cl)cc1`: the outcome was inactive.

With `Nc1ccc(N=Nc2ccccc2)cc1`, the AC50 is 47.4 µM (active).

Turning to `O=Cc1ccco1`, the result was inactive.

On to `[O-][Cl+]O`, for which the call was inactive.

As for `CO[C@@H]1[C@H](OC(=O)NC(=O)CCl)CC[C@]2(CO2)[C@H]1[C@@]1(C)O[C@@H]1CC=C(C)C`, the molecule was classed as inactive.

Take `Clc1ccc(C(c2ccc(Cl)cc2)C(Cl)Cl)cc1`: the AC50 is 62.7 µM (active).

Regarding `C[C@]12C=CC3=C4CCC(=O)C=C4CC[C@H]3[C@@H]1CC[C@@H]2O`, the molecule was called inactive and the AC50 is 34.2 µM (active).

Consider `CC(C)(C)OOC(C)(C)CCC(C)(C)OOC(C)(C)C`, for which the molecule was called inactive.

In the case of `Oc1ccccc1Cl`, the molecule was called inactive.

On to `Oc1ccc2ccc3cccc4ccc1c2c34`, for which the call was inactive.

As for `O=C(O)C1C2CCC(O2)C1C(=O)O` (stereo not given), the AC50 was 123 µM (active).

On to `c1ccc2c(c1)-c1cccc3cccc-2c13`, for which the outcome was inactive.

For the molecule `Nc1ccc(Cl)cc1N`, the AC50 was 27.4 µM (active).

With `Nc1ccc([N+](=O)[O-])cc1`, the molecule was called inactive.

As to `OCCCl`, the outcome was inactive.

As for `Brc1ccc(Oc2ccccc2)cc1`, the call was inactive.

What is called AC50 is the concentration at which the activity in the assay is half-maximal.
